This is one part of a sample in which hits are shown more often than they occur.
FECH block = blocks human mitochondrial ferrochelatase activity; AID 1671448; purified FECH, Ni-mesoporphyrin absorbance 550 nm; calls only at 10 µM (by protocol); 20,000 compounds, 3.3% hits;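 active means enzyme reaction rate more than 3 SD below the solvent-only control wells on the same plate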;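 further: lower slope than DMSO wells means FECH inhibition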
Target sequence (P22830 whole entry, looked up): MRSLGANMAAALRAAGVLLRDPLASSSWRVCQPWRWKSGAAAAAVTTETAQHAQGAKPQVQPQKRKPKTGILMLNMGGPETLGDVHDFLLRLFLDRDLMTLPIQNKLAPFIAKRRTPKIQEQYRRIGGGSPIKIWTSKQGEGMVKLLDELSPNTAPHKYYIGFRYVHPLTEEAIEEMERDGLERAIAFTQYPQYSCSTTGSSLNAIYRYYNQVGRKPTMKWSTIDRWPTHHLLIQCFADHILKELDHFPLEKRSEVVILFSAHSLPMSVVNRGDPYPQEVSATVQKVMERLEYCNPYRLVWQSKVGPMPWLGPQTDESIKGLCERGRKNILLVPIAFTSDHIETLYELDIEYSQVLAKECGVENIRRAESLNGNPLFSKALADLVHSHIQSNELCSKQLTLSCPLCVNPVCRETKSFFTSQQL
Large screens that a line does not name were inactive.

O=C(CN1CCN(Cc2ccc(F)cc2)S1(=O)=O)NCc1ccccc1	none
Cc1nc2nc(C)c(NC(=O)Nc3cccc(Cl)c3)c(=O)n2[nH]1	none
Cc1ccc(NCc2cc(=O)n3[nH]c(NCc4ccccc4)nc3n2)cc1Cl	none
Cc1cccc2[nH]c(C3CCN(Cc4cc(C#CCO)cs4)CC3)nc12	none
COc1ccc(-c2cc(N3CCN(C(=O)Nc4ccc(Br)cc4F)CC3)ncn2)cc1	none
O=c1[nH]nc(C2CCC2)n1Cc1ccco1	none
CC(=O)NCCc1cn(-c2ccc(-c3ncc(C)cn3)cc2)cn1	none
CC(C)CNC(=O)c1[nH]cnc1C(=O)NC1CCCCC1	none
CCc1ccc2c(c1)-c1ccccc1S(=O)(=O)N2CC(=O)N1CCN(CC)CC1	FECH block active
Cc1ccc(-c2ncc3c(=O)n(CCOc4ccc(F)cc4)c(=O)n(C)c3n2)cc1	none
CCN(CCc1nc2ccc(C)cc2[nH]1)C(=O)c1cnn2cc(CCO)cnc12	none
Cn1c(CCc2ccccc2O)nnc1SCC(=O)O	none
Cc1cc(NC(=O)C(C)Oc2ccccc2)n(-c2ncnc3c2cnn3-c2cccc(Cl)c2)n1 (stereo not given)	none
COc1ccc(CNc2nc3nc(CNc4ccc(C)cc4C)cc(=O)n3[nH]2)cc1	FECH block active
CC(=O)c1cc(C(=O)NCc2cccnc2Oc2ccccc2F)[nH]n1	none
Cc1cc(N2CCCC2)nc(N2CCN(S(=O)(=O)c3cc(C(C)C)ccc3C)CC2)n1	none
O=S(=O)(c1ccc(-c2ccccn2)s1)N1CCn2cncc2C1	none
Cc1ccc(CN2CCN(CC(=O)Nc3cccc(Cl)c3C)S2(=O)=O)cc1	none
CC(=O)Nc1ccc(C)cc1S(=O)(=O)N1CCC(n2c(Cc3ccccc3)nc3cccnc32)CC1	none
CCc1nc(C)sc1CNC1CCCNC1 (stereo not given)	none
Cc1cccn2c(CC(=O)NCCc3csc(-c4ccncc4)n3)cnc12	none
COc1ccccc1NS(=O)(=O)c1cc(-c2ccc(=O)[nH]n2)ccc1Cl	none
CN1CC(=O)N(CC(=O)Nc2ccc(F)c(Cl)c2)c2ccccc2C1=O	FECH block active
O=S(=O)(NCCc1csc(-c2ccncc2)n1)NCc1ccccc1	FECH block active
Nc1cncc(-n2cnc3ccccc32)c1	none
CCN1C(SCc2ccc(N3CCCC3=O)cc2)=NS(=O)(=O)c2ccccc21	FECH block active
CCN(c1ccccc1)S(=O)(=O)c1ccc2c(c1)CCN2C(=O)CCC(=O)N1CCCCCC1	none
Cc1c(Cl)cccc1NC(=O)CN1CCN(Cc2ccc(F)cc2Cl)S1(=O)=O	FECH block active
CCCC(=O)Nc1ccc(Sc2c(CC)c(C)nc3ncnn23)cc1	none
Cn1cc(Cc2nc(C3CC3)n[nH]2)c2ccccc21	none
Cc1ccc(C)c(OCCN(C)C(=O)c2cc3ncc(CCO)cn3n2)c1	FECH block active
Cc1cccc(NC(=O)Nc2c(C)nc3nc(C)[nH]n3c2=O)c1	none
CCc1ccc(NCc2cc(=O)n3[nH]c(NCc4ccccc4)nc3n2)cc1	none
CCCC(=O)Nc1ccc(Sc2c(CCC)c(C)nc3ncnn23)cc1	FECH block active
CC(C)(C)NS(=O)(=O)c1cc(C(=O)N2CCCCC2)cs1	FECH block active
Cc1nn(C)cc1-c1ccnc(N(C)CC2COc3ccccc3O2)n1 (stereo not given)	none
COc1cccc(C(=O)Nc2cc(C)nn2-c2ncnc3c2cnn3-c2ccc(F)cc2)c1OC	none
COC(=O)C1CCN(S(=O)(=O)c2ccc(N3C(=O)CCS3(=O)=O)cc2)CC1	none
COc1ccc(CNc2nc3nc(CN4CCC(C)CC4)cc(=O)n3[nH]2)cc1	none
Cc1cc(Nc2ccc(OC(=O)C(C)C)cc2)n2nc(-c3cccnc3)nc2n1	none
NC(=O)C1CCN(C(=O)CN2c3ccc(Br)cc3-c3ccccc3S2(=O)=O)CC1	none
CC(=O)N1c2ccc(S(=O)(=O)N3CCCCC3)cc2CC1C(=O)Nc1ccncc1 (stereo not given)	none
Cc1cccc(C)c1NC(=O)CN1CCN(Cc2ccc(F)cc2Cl)S1(=O)=O	none
CSCc1noc(CN2CCCC3(CC2)CNC(=O)O3)n1 (stereo not given)	none
Cc1ccc(NC(=O)Cn2nc(N3CCN(c4ccc(F)cc4)CC3)ccc2=O)cc1F	none
CCCCC1CCC(C(=O)Nc2cc(C)nn2-c2ncnc3c2cnn3-c2ccc(C)cc2C)CC1 (stereo not given)	none
Cc1ccccc1NS(=O)(=O)c1cc(N2C(=O)CCS2(=O)=O)ccc1C	FECH block active
CCc1c(C)nc2ncnn2c1Sc1ccc(NC(=O)Nc2ccc(Br)c(C)c2)cc1	none
COc1ccc(CNc2nc3nc(CNc4cccc(C)c4)cc(=O)n3[nH]2)cc1	none
COc1ccc(CNC(=O)c2nc(N3CCCC3)c3oc4ccccc4c3n2)cc1	none
Cc1ccc(Cl)c(C(=O)NC(C(=O)O)c2c(C)n[nH]c2C)c1 (stereo not given)	none
COc1ccc(S(=O)(=O)NCc2nc3cccnc3n2C2CCCCC2)cc1OC	none
Cc1ccc(Cl)cc1NCc1cc(=O)n2[nH]c(NCc3ccccc3)nc2n1	FECH block active
COc1cc2c(=O)n(Cc3ccc(C(=O)NC(C)C)cc3)c(=O)n(CC(=O)NC(C)C)c2cc1OC	none
CCCN(c1nc2nc(C)cc(C)n2n1)S(=O)(=O)c1ccc(Cl)cc1	none
CCc1c(C)nc2ncnn2c1Sc1ccc(NC(=O)Nc2ccc(F)cc2F)cc1	none
O=S(=O)(NCc1nc2cccnc2n1C1CCCCC1)c1cccc(Cl)c1	none
Cc1ccc(CNC(=O)C2CCCN2C(=O)c2ccc(-c3noc(C)n3)cc2)cc1 (stereo not given)	none
CN(Cc1ncc[nH]1)C(=O)COc1ccc(F)cc1	none
Cc1nc(-c2ccc(CSc3ncn[nH]3)o2)n(-c2ccc(F)cc2)n1	none
COc1cccc(C(=O)Nc2cc(C)nn2-c2ncnc3c2cnn3-c2cccc(C)c2C)c1	none
CC(=O)NCCn1ccnc1-c1c(C)n(C)n(-c2ccccc2)c1=O	none
CCOc1ccc(-c2nc(CSc3nc(C)c(CCO)c(=O)[nH]3)c(C)o2)cc1	none
CC(=O)N1c2ccc(S(=O)(=O)N3CCCCC3)cc2CC1C(=O)NCCCN1CCCC1 (stereo not given)	none
COc1ccc(S(N)(=O)=O)cc1-c1noc(C(C)(C)C)n1	none
CC(C)c1ccc2c(c1)-c1ccccc1S(=O)(=O)N2CC(=O)NCc1ccncc1	FECH block active
CCCCc1ncc(C2CC(=O)Nc3c2cnn3Cc2cccnc2)[nH]1 (stereo not given)	none
Cc1cc(C)cc(S(=O)(=O)Nc2cnc(N(CC(C)C)CC(C)C)c(C(=O)O)c2)c1	none
Cc1cc(C(=O)NCCCSc2nnc(C)s2)nc(C)n1	none
NS(=O)(=O)c1ccc(NC(=O)CCS(=O)(=O)c2ccc3c(c2)NC(=O)CCS3)cc1	none
CC(c1ccccn1)N(C)C(=O)c1cccc(S(C)(=O)=O)c1 (stereo not given)	none
Cc1ccc(N2C(=O)CCS2(=O)=O)cc1S(=O)(=O)Nc1ccccc1Br	none
COc1ccc(-c2c(NCCc3ccccc3)oc3c2c(=O)n(C)c(=O)n3C)cc1OC	none
CC(C)Cc1cc(C(=O)N(C)Cc2cnccn2)on1	none
Cc1cccc(N(Cc2nc3nc(C)cc(C)n3n2)C(=O)c2ccccc2C)c1	FECH block active
CCCn1cc(CNC(=O)c2ccc(Cl)cn2)cn1	none
OCCNc1nc(Nc2ccc3c(c2)OCO3)c2cnn(-c3ccccc3)c2n1	none
Cc1cc(C)cc(NS(=O)(=O)c2cc(C(=O)N3CCCCC3)cs2)c1	none
CC(=O)N1c2ccc(S(=O)(=O)N3CCOCC3)cc2CC1C(=O)NCCN1CCCC1 (stereo not given)	FECH block active
Cc1ccc(NC(=O)CN2CCCN(Cc3cccc(Cl)c3)S2(=O)=O)c(Cl)c1	FECH block active
CC(=O)c1ccc(N2CCN(S(=O)(=O)c3cc(C(=O)N4CCCCC4)cs3)CC2)cc1	none
O=C1CCS(=O)(=O)N1c1ccc(S(=O)(=O)NC2CC2)cc1	FECH block active
Cn1c(=O)c(C(=O)NCc2ccc(F)cc2)nc2ccccc21	none

Bioassay records from PubChem.
